Reference: the supplement of paper PMC6555819

What was measured:
Experiment in all cases: PBM binding z-score (relative to random genomic background probes); higher = stronger binding; sequences stand for … in GC…GCGATTGACAGCGTAGAATGAAGG
[1] = system: FXR:RXRa (NR concentration 270 nM, RXRa partner concentration 90 nM)
Method in brief: (§1)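 Ligand-free nuclear receptor dimers were applied to custom Agilent 4×180K protein-binding microarrays whose double-stranded probes carried direct-repeat seeds, single-nucleotide variants, half-site ablations and random human genomic background sequences in 34-nt variable regions. Incubation lasted 1 h. Binding z-scores were computed against the random background probes from regression-normalized fluorescence.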

[2] = system: LXRa:RXRa (NR concentration 270 nM, RXRa partner concentration 90 nM)
Method in brief: as §1

[3] = system: LXRa homodimer (NR concentration 270 nM)
Method in brief: as §1

[4] = system: LXRb:RXRa (NR concentration 270 nM, RXRa partner concentration 90 nM)
Method in brief: as §1

[5] = system: LXRb homodimer (NR concentration 270 nM)
Method in brief: as §1

[6] = system: PPARa:RXRa (NR concentration 270 nM, RXRa partner concentration 90 nM)
Method in brief: as §1

[7] = system: PPARg:RXRa (NR concentration 180 nM, RXRa partner concentration 90 nM)
Method in brief: as §1

[8] = system: PPARg:RXRa 270nM:90nM, anti-RXR (NR concentration 270 nM, RXRa partner concentration 90 nM)
Method in brief: as §1

[9] = system: PPARg:RXRa 30nM:10nM, anti-RXR (NR concentration 30 nM, RXRa partner concentration 10 nM)
Method in brief: as §1

[10] = system: PPARg:RXRa 90nM:30nM, anti-RXR (NR concentration 90 nM, RXRa partner concentration 30 nM)
Method in brief: as §1

[11] = system: PPARg:RXRa DBDmut IVT, anti-RXR (DBD mutation: RXRa K156A/R161A, NR concentration 270 nM, RXRa partner concentration 90 nM)
Method in brief: as §1

[12] = system: PPARg:RXRa IVT, anti-PPARg (NR concentration 270 nM, RXRa partner concentration 90 nM)
Method in brief: as §1

[13] = system: PPARg DBDmut:RXRa IVT, anti-PPARg (DBD mutation: PPARg1 K132A/R137A, NR concentration 270 nM, RXRa partner concentration 90 nM)
Method in brief: as §1

[14] = system: PPARg DBDmut IVT, anti-PPARg (DBD mutation: PPARg1 K132A/R137A, NR concentration 270 nM)
Method in brief: as §1

[15] = system: PPARg homodimer (NR concentration 180 nM)
Method in brief: as §1

[16] = system: PXR:RXRa (NR concentration 270 nM, RXRa partner concentration 90 nM)
Method in brief: as §1

[17] = system: PXR homodimer (NR concentration 270 nM)
Method in brief: as §1

[18] = system: RARa:RXR (NR concentration 270 nM, RXRa partner concentration 90 nM)
Method in brief: as §1

[19] = system: RARa homodimer (NR concentration 270 nM)
Method in brief: as §1

[20] = system: RARb:RXRa (NR concentration 270 nM, RXRa partner concentration 90 nM)
Method in brief: as §1

Sequence	PBM binding z-score [1]	PBM binding z-score [2]	PBM binding z-score [3]	PBM binding z-score [4]	PBM binding z-score [5]	PBM binding z-score [6]	PBM binding z-score [7]	PBM binding z-score [8]	PBM binding z-score [9]	PBM binding z-score [10]	PBM binding z-score [11]	PBM binding z-score [12]	PBM binding z-score [13]	PBM binding z-score [14]	PBM binding z-score [15]	PBM binding z-score [16]	PBM binding z-score [17]	PBM binding z-score [18]	PBM binding z-score [19]	PBM binding z-score [20]
TAGCCTAGGTCAGGTCGGGCCAGTATACGCTATA	2.66	1.06	-0.52	0.724	-0.502	1.71	0.639	0.781	-0.544	0.204	0.315	1.69	-0.681	-1.44	0.477	1.51	-0.668	1.25	-1.19	3.24
CCTACTGGGCCAAAAAGGTCATTGAGGCCGATAA	3.73	4.24	2.98	4.11	0.134	4.69	3.3	3.92	1.27	3	3.53	3.88	-0.547	-0.0751	2.79	5.38	10.7	5.6	2.12	3.8
ACTTACGGGTCAACGAGGTTAAAGCACGCGTATA	7.3	5.07	0.882	4.97	0.527	6.09	6.14	5.57	2.44	4.29	3.22	4.19	0.985	1.02	2.28	5.38	3.33	5.36	0.479	4.53
TGAATGAGGTTAAAGATCGGGGAACGTGGCGTCG	2.84	2.61	-0.0577	1.64	0.61	4.29	4.54	5.57	3.66	5.49	2.68	3.12	1.11	-0.0519	0.857	1.55	0.231	2.5	0.262	2.15
ATCTCTAGGTAACCAAGTTCAGTCAATGCCGAAC	0.839	1.13	1.15	1.16	0.769	1.56	0.836	0.815	0.185	0.74	4.07	3.07	0.988	0.947	1.23	2.3	2.93	1.03	1.01	1.34
ACTCAAAGTTCAGGACGAGGTAACGTAAAGCACG	4.15	4.07	1.77	2.18	0.639	3.27	1.61	1.86	0.747	1.23	0.133	0.996	0.541	0.409	2.29	3.09	1.46	2.81	0.77	4.52
GCTATTAGTTGAAAGGGCAACCCAATGATTCTCG	0.453	0.68	0.645	0.925	-0.181	2.4	2.65	4.29	1.81	3.88	0.127	0.818	-0.129	0.251	1.44	0.791	0.511	1.27	0.81	2.08
ATATGTAGGTTAAGGCTCATTCAGGTTGGTTCGC	0.549	0.861	0.334	0.683	0.0062	3.43	5.54	5.46	2.91	5.15	7.51	7.12	5.15	3.53	2.08	0.38	0.413	0.411	0.882	1.02
CCTACTGGGCCATCAGGTCATTGACATCAACGTT	2.17	1.67	1.29	2.01	-0.379	2.7	3.12	3.54	1.46	2.55	4.78	5.02	0.0284	0.33	1.3	1.67	0.415	2.15	0.278	2.09
TCATATAGGTAAATGCTAGGTGAAAGTGCGATCT	1.14	1.17	0.315	0.829	0.24	1.87	1.89	3.48	3.99	3.81	4.06	3.13	0.822	0.878	1.41	0.653	0.401	1.12	1.15	0.649
CCGACTGGGGCAGAAAGGTTTCCATACCATCCGG	-0.743	-0.804	-0.629	-1.01	-1.31	-0.642	0.629	0.229	-0.72	-0.258	1.64	0.908	-1.84	-1.79	-0.677	-0.755	-0.948	-0.82	-1.09	0.352
CAAACTAGGTCACGATAGGTCAAAGTCGAATGAC	5.83	8.21	5.31	6.9	1.01	6.14	9.76	7.74	6.05	7.79	8.73	9.21	3.89	2.14	4.63	5.42	0.73	5.95	1.74	4.88
ACAGACAGGTGACGAAGGTAACTCAGGCTATCAT	-0.34	-0.14	-0.233	-0.231	-0.858	0.582	0.955	0.489	-0.242	0.424	0.762	1.19	0.0336	-0.57	-0.168	-0.208	-0.237	0.144	0.0267	0.637
ATCGAAAGGTCGAGGTGAGTTTAGAGAAAGGGAA	4.34	3.68	-0.00415	2.76	0.473	4.5	3.03	3.81	1.16	2.57	0.367	2.26	0.969	0.594	1.7	5.04	1.12	3.71	0.68	4.26
